# High-throughput results (PubChem BioAssay)
# In the library only some 3% were active in any assay of this set; here they are far more common.
# Peg3 prom inh: reduces Peg3 promoter-driven luciferase expression in HeLa; HeLa PEG-Prom luciferase reporter, luminescence, overnight; inhibition, % at 20 µM; 360,000 tested, 1.7% active; AID 588405;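 active = inhibition of at least 50% at 20 µM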
# KKLEB tox: counter-screen for CF NF-kB inhibitors: cytotoxicity; KKLEB CF airway cells viability, ATPlite luminescence, overnight; stronger effect = lower value; cells stimulated with P. aeruginosa culture filtrate; activity change (cytotoxicity), % at 5 µM; 360,000 tested, 0.36% active; AID 602141;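 active = corrected activity change at or below -50% at 5 µM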
# HIF-2a block: blocks HIF-2a reporter activity; 786-0 RCC cells HIF-2a reporter, luciferase luminescence, overnight; inhibition, % at 18.8 µM; 360,000 tested, 0.72% active; AID 624352;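 active = inhibition of the luminescence signal of 40% or more relative to plate controls, in a single-dose primary screen at 18.75 µM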
# ABHD5 PLIN5 PPI: ABHD5-PLIN5 protein interaction inhibition; Q00G26+Q8WTS1; Split G. princeps luciferase complementation, luminescence, 4 h; inhibition, % at 4 µM; 360,000 tested, 0.78% active; AID 602281;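 active = inhibition above the mean inhibition across every tested compound plus 3 SD, cut at about 22% in these data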;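 note: 0% = DMSO only wells and the 100% control is not disclosed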
# TRPM1 prom inh: MITF TRPM1 promoter inhibition in SK-MEL-5 cells; 330,000 tested, 0.83% active; inhibition, % at 12.5 µM; AID 488899; SK-MEL-5 TRPM1 promoter luciferase, 24 h;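 active = mean inhibition across replicates of 60% or more, whatever share of single replicates reaches that level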
# CF NFkB inh: blocks PAF-induced NF-kB reporter in cystic fibrosis cells; inhibition, % at 5 µM; KKLEB NF-kB-GFP reporter, GFP fluorescence overnight; 360,000 tested, 0.86% active;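 active = at least 50% inhibition at 5 µM, scaled per plate between neutral and stimulator controls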;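 note: PAF is a Pseudomonas aeruginosa culture filtrate used as stimulus; plate controls were PAF-stimulated DMSO wells for no effect and unstimulated DMSO wells for full effect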
# CF NFkB inh conf: confirmation of cystic fibrosis induced NF-kB inhibitors. AID 602472. inhibition, % at 5 µM. KKLEB CF airway cells, PAF-induced NF-kB-GFP fluorescence, overnight. shares compounds with CF NFkB inh. 1,300 tested, 64% active; in the data active = inhibition above about 40%;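 note: stimulus PAF is a Pseudomonas aeruginosa filtrate and not platelet activating factor; plate controls were DMSO wells with stimulus for no effect and unstimulated DMSO wells for full effect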
# ABHD5 PLIN5 conf: confirmation of human ABHD5-PLIN5 interaction inhibitors. shares compounds with ABHD5 PLIN5 PPI. biochemical ABHD5-PLIN5 interaction, luminescence. inhibition, % at 4 µM. 2,200 tested, 67% active; in the data active = inhibition above about 23%;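 note: 0% = DMSO vehicle wells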
# HNF4 counter: active in HNF4 split-luciferase counter-screen for ABHD5-PLIN5 inhibitors. shares compounds with ABHD5 PLIN5 PPI. HNF4 dimerization, luminescence, biochemical. inhibition, % at 4 µM. 2,200 tested, 77% active;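 active = mean inhibition across replicate wells exceeding the computed hit threshold, cut at about 13% in these data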;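 note: light from luciferase halves that rejoin when HNF4 fusion proteins dimerize; 0% = DMSO only wells and the 100% control is not given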
# Mdm2 MdmX conf: Mdm2/MdmX (human) interaction inhibition, confirmed; SaOS-2 split-luciferase Mdm2/MdmX complementation, luminescence; shares compounds with HIF-2a block; AID 504601; 740 tested, 99% active; inhibition, % at 8 µM;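 active = mean inhibition of the luminescence signal across two replicates at or above 26 percent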
# HIF-2a inh conf: HIF-2a inhibition, single concentration confirmation. inhibition, % at 18.8 µM. 786-0 RCC cells, HIF-2a luciferase reporter luminescence, overnight. shares compounds with HIF-2a block. 1,800 tested, 56% active;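 active = mean inhibition across four replicates of at least 40 percent at the single tested concentration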
# HIF-1a counter: counter-screen for HIF-2a inhibitors: HIF-1a inhibition in MiaPaCa-2 cells. shares compounds with HIF-2a block. MiaPaCa-2 HIF-1a luciferase reporter, desferoxamine, overnight. inhibition, % at 18.8 µM. 1,800 tested, 72% active. AID 651589;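 active = mean inhibition of the reporter signal across four replicates at the single tested dose of 50% or more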
# Starred values were filed as active, the others as inactive; x = not tested or not shown.
SMILES,Peg3 prom inh,KKLEB tox,HIF-2a block,ABHD5 PLIN5 PPI,TRPM1 prom inh,CF NFkB inh,CF NFkB inh conf,ABHD5 PLIN5 conf,HNF4 counter,HIF-2a inh conf,HIF-1a counter,others
COc1ncnc2c1ncn2CCCNC1CCN(Cc2ccccc2)CC1,-5,14,-35,-11,x,-23,x,x,x,x,x,
Cc1nn2c(N3CCOCC3)cc(C(C)(C)C)nc2c1-c1ccccc1,5,8,13,-3,6,0,x,x,x,x,x,
CCN(CC)S(=O)(=O)c1cccc(NC(=O)Nc2cccc(C(F)(F)F)c2)c1,46,-31,41*,-12,35,63*,38,x,x,-14,102*,Mdm2 MdmX conf=95*
O=C(CCl)N(Cc1cc(=O)[nH]c2ccccc12)c1ccccc1,85*,-34,47*,0,69*,69*,74*,x,x,70*,104*,Mdm2 MdmX conf=101*
CCOc1cc(/C=C2\COc3ccccc3C2=O)cc(Br)c1OCC(=O)N(C)C,105*,-32,91*,77*,89*,98*,-196,86*,94*,60*,105*,
COc1nc(-c2ccccc2)cc(C(F)(F)F)n1,4,-28,6,-3,-12,12,x,x,x,x,x,
CC(=O)Oc1ccccc1C(=O)C=Cc1cccc([N+](=O)[O-])c1,99*,-41,89*,99*,93*,80*,-60,104*,109*,94*,103*,
CCCCN(CCCNC(=O)c1ccc2c(c1)NC(=O)CN2C)c1ccccc1,66*,-30,45*,70*,x,65*,6,52*,72*,49*,94*,
COC(=O)c1cnn(-c2nc(OC)cc(OC)n2)c1C,-5,16,2,-7,-12,-26,x,x,x,x,x,
CCOC(=O)C1CCN(C(=O)c2cc(S(=O)(=O)N3CCOCC3)ccc2C)CC1,-8,1,7,4,-10,5,x,x,x,x,x,
CC(=O)c1ccc(S(=O)(=O)N2CCN(CC(=O)Nc3ccc(Cl)c([N+](=O)[O-])c3)CC2)cc1,15,2,7,-3,1,-6,x,x,x,x,x,
Cc1ccccc1Cn1cc(NC(=O)c2cc(-c3ccco3)on2)cn1,-3,-2,-103,-6,3,-1,x,x,x,x,x,
Cc1ccccc1C(=O)Nc1cc(NC(=O)c2ccccc2C)cc(C(=O)O)c1,5,0,14,0,-1,4,x,x,x,x,x,
COC(=O)c1cc(=O)n(Cc2cccs2)c(=Nc2ccc(F)cc2)s1,81*,-28,66*,45*,x,55*,-41,65*,44*,39,106*,
COc1cccc(-n2nc(C#N)c(Cl)cc2=O)c1,108*,-34,96*,29*,91*,106*,15,37*,41*,x,x,Mdm2 MdmX conf=104*
Cc1c(NC(=O)c2ccc(NS(=O)(=O)c3ccccc3)cc2)c(=O)n(-c2ccccc2)n1C,0,-10,9,5,-2,-4,x,x,x,x,x,
O=C(c1ccc(S(=O)(=O)c2cccc(Cl)c2)c([N+](=O)[O-])c1)N1CCN(c2ccccn2)CC1,53*,-45,40*,-5,44,86*,-74,x,x,25,85*,Mdm2 MdmX conf=96*
Cc1ccc(Sc2c(C=O)c3ccccc3n2C)cc1,45,-19,16,-3,-10,65*,93*,x,x,x,x,Mdm2 MdmX conf=91*
O=C(Cn1cc(/C=C\[N+](=O)[O-])c2ccccc21)Nc1ccccc1,92*,-7,96*,27*,91*,54*,-49,96*,83*,25,106*,
O=C(Nc1c(Cl)ccc2nsnc12)c1ccc([N+](=O)[O-])o1,90*,-20,60*,-7,89*,87*,-6,x,x,28,100*,
O=C(NCc1ccccc1)C(c1ccc(C(F)(F)F)cc1)n1c(=O)c(-c2ccccc2)nc2ccccc21 (stereo not given),x,x,-5,-3,x,x,x,x,x,x,x,
COc1ccc(S(=O)(=O)N(C)C[C@H]2Oc3cc(Br)ccc3S(=O)(=O)N([C@H](C)CO)C[C@H]2C)cc1,20,-15,13,3,x,27,x,x,x,x,x,
C#CCN(C[C@@H]1[C@@H](OC(=O)NC2CCCC2)[C@@H](OC(=O)NC2CCCC2)Cn2c(=O)ccc(=O)n21)S(=O)(=O)c1ccc(C)cc1,96*,-24,97*,38*,x,64*,12,64*,24*,99*,108*,
CCOC(=O)C(=Cc1ccc(OCc2ccc([N+](=O)[O-])cc2)c(OC)c1)C(=O)OCC,58*,-3,93*,5,4,54*,-253,x,x,98*,108*,
CCC1(c2ccccc2)C(=O)N(C(=O)OC(C)(C)C)N1C(=O)OC(C)(C)C (stereo not given),31,2,5,0,15,-17,x,x,x,x,x,
SMILES,Peg3 prom inh,KKLEB tox,HIF-2a block,ABHD5 PLIN5 PPI,TRPM1 prom inh,CF NFkB inh,CF NFkB inh conf,ABHD5 PLIN5 conf,HNF4 counter,HIF-2a inh conf,HIF-1a counter,others
COc1ccc(-c2cc(C(F)(F)F)nc(S(C)(=O)=O)n2)cc1,100*,-37,89*,48*,61*,74*,58*,67*,91*,30,103*,Mdm2 MdmX conf=102*
CC(C)[C@H](NC(=O)OC(C)(C)C)c1nnc(S(=O)(=O)Cc2c(F)cccc2Cl)o1,104*,-2,40*,71*,99*,83*,43*,85*,108*,34,8,
CCOC(=O)CS(=O)(=O)c1nc(-c2ccccc2)cc(C(F)(F)F)n1,105*,-21,89*,67*,102*,79*,60*,76*,107*,82*,65*,
O=C(NCc1ccccc1Cl)c1ccc2nc([C@@H]3O[C@H](CO)[C@H](O)[C@H](O)[C@H]3O)[nH]c2c1,-9,10,9,3,x,-5,x,x,x,x,x,
CSC1=C(C#N)C(=O)NC(c2ccccc2O)S1 (stereo not given),8,2,20,3,0,-14,x,x,x,x,x,
CCc1ccccc1N(C)S(=O)(=O)c1cc(-c2cc(C)no2)ccc1OC,25,-22,10,3,13,15,x,x,x,x,x,
